Bioassay records as filed in PubChem.
M1 PAM: potentiates human M1 receptor response to acetylcholine | CHO-K1 hM1, Fluo-8 calcium fluorescence, ACh EC20; 0% = ACh EC20, 100% = maximal ACh | P11229 | AID 588819 | activation, % at 3 µM | actives 0.088% (n = 360,000); in the data active = activation above about 19%, passing the limit was not always enough
Target sequence (P11229 whole entry, looked up): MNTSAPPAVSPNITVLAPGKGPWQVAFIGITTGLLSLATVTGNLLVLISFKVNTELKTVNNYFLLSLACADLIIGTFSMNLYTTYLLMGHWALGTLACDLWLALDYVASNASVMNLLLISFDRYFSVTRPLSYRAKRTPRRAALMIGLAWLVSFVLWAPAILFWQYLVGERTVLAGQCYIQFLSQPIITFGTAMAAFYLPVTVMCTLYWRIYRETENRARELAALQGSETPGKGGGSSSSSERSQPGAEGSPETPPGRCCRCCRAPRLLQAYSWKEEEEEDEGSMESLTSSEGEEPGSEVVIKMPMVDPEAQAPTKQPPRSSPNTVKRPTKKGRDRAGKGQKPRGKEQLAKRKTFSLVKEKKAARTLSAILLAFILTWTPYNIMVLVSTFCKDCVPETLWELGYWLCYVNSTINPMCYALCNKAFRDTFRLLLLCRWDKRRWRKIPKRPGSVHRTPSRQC
CHO-K1 Ca ag: nonselective activator or artifact in parental CHO-K1 cells; Fluo-8 calcium fluorescence; scaled to maximal ATP response, vehicle zero; activation, % at 3 µM; actives 0.48% (n = 360,000); in the data active = activation above about 15%;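 note: untransfected CHO-K1 host cells lacking M1 receptor as counterscreen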
CHO-K1 Ca antag: nonselective inhibitor or artifact in parental CHO-K1 cells. ATP-induced calcium, Fluo-8 fluorescence. inhibition, % at 3 µM. actives 0.6% (n = 360,000). AID 602250;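 active = inhibition above a per-plate cutoff, the plate's mean sample inhibition plus 3 SD, cut at about 24% in these data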;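 note: 0% = DMSO plus EC80 ATP and 100% = DMSO alone without ATP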
M1 ag: human M1 muscarinic receptor agonism. actives 0.33% (n = 360,000). CHO-K1 hM1, Fluo-8 calcium fluorescence, agonist mode; 0% DMSO, 100% acetylcholine EC100. activation, % at 3 µM;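 active = activation above the run's mean compound activation plus 3 SD, cut at about 16% in these data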;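 note: peak over basal fluorescence ratio within a 140 s kinetic read after compound addition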
M1 antag: human CHRM1 antagonism; inhibition, % at 3 µM; CHO-K1 hM1, Fluo-8 calcium fluorescence, ACh EC80 antagonist; AID 588852; actives 1.3% (n = 360,000); P11229;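 active = percent inhibition above its own plate's cutoff, namely the mean of that plate's compound wells plus 3 SD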;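 note: peak over basal fluorescence ratio during 140 s after agonist addition; 0% = ACh EC80 plus DMSO and 100% = DMSO alone without agonist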
CHO-K1 Ca PAM: counter-screen for M1 PAMs: effect in parental CHO-K1 cells | ATP EC20, Fluo-8 calcium fluorescence; 0% at ATP EC20, 100% at ATP max | activation, % at 3 µM | actives 0.02% (n = 360,000) | AID 602247;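 active = activation above the run cutoff, the mean activation of all test compounds plus 3 SD, cut at about 40% in these data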;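 note: peak over basal fluorescence ratio in a 140 s read after ATP addition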
Numbers without * were called inactive; . = no result given. Rows were chosen to be rich in hits. Some 2.3% of all compounds tested hit in one or more screens of this group.

SMILES | M1 PAM | CHO-K1 Ca ag | CHO-K1 Ca antag | M1 ag | M1 antag | CHO-K1 Ca PAM
COC(=O)[C@@]1(C)[C@H]2C(=O)N(C)C(=O)[C@H]2[C@H]2CN=C(SCc3ccc(Cl)cc3)N21 | 17 | 0 | 2 | 0 | -10 | -13
C=CC[C@@H](CC(=O)N[C@H](CO)Cc1ccccc1)C(=O)NC[C@H](OC(=O)[C@@H](CC=C)Cc1ccc(F)cc1)c1ccccc1 | -19 | 4 | -4 | -4 | 34* | 2
CCOC(=O)CN1C(=N)N(c2nc(NC(C)C)nc(NC(C)C)n2)CC1=O | -3 | -1 | 31* | -6 | 2 | -15
N=C1/C(=C\c2coc3ccccc3c2=O)C(=O)N=C2SC=CN12 | -22 | 83* | 31* | 47* | 41* | -27
O=C(Nc1ncccc1O)c1ccc(Cl)c(S(=O)(=O)N2CCCCCC2)c1 | 11 | 1 | 0 | -1 | -20 | -10
O=C(CCc1ccccn1)N1CCCC(Nc2ccc(F)cc2)C1 (stereo not drawn) | 4 | 1 | 1 | 0 | -5 | 18
Cn1c(/C=C/N2CCOCC2)c(C(=O)c2ccc(Br)cc2)c(=O)n(C)c1=O | 1 | 0 | 5 | -1 | 1 | 2
O=C(NCCN1CCOCC1)c1ccc2c(c1)N(Cc1ccccc1F)C(=O)CS2 | -18 | 0 | -14 | -3 | 59* | 21
CC1(C)C2CCC(C2)C1(C)NC(=O)CNCC1CCCCC1 (stereo not drawn) | -3 | 1 | 6 | -3 | 17 | 0
CC(C)NC(=O)N(C)C[C@@H]1OCc2cn(nn2)CCCC(=O)N([C@H](C)CO)C[C@H]1C | 8 | 1 | -10 | -3 | -12 | 18
CCOC(=O)Cc1csc(NC(=O)Nc2cccs2)n1 | -12 | 16* | -11 | 1 | 11 | -21
COc1ccc(/C=N/NC(=O)c2nnn(-c3nonc3N)c2-c2cccs2)cc1OC | -1 | 6 | 2 | 0 | 0 | -2
COc1ccc(NC(=O)CSc2nc(N)cc(N)n2)cc1S(=O)(=O)N1CCCCC1 | 6 | -1 | -4 | -4 | -6 | 19
NNC(=O)c1ccc(CSc2cccc3cccnc23)cc1 | 11 | 1 | -21 | 29* | 0 | 12
Cc1cc2oc(C(=O)Nc3ccc(S(N)(=O)=O)cc3)c(C)c2cc1Cl | -6 | -1 | 28* | -3 | 2 | -11
CN(C)C(CNC(=O)CN1C(=O)NC2(CCCC2)C1=O)c1ccccc1 (stereo not drawn) | -22 | 1 | -4 | -8 | 48* | 9
O=C(COc1ccc(Cl)cc1Cl)NC(=O)NC1CCCC1 | -10 | 0 | 14 | -7 | 2 | -25
CCC(=O)c1cn(/C(=C\C(=O)OC(C)(C)C)CCC(OC)OC)cc1CC | 3 | 0 | -6 | -5 | -7 | 23
CCOC(=O)N1CCN(C(=O)c2c[nH]c3ccc(S(=O)(=O)N(C)c4cccc(C)c4)cc3c2=O)CC1 | 3 | 0 | -7 | 4 | -10 | 1
O=S1(=O)NC(C2CC2c2ccccc2)CCO1 (stereo not drawn) | -1 | 1 | 9 | -8 | 5 | -15
Cc1cc(N2CCCCCC2)nc2ccccc12 | -20 | 1 | -15 | -7 | 35* | 19
Cc1ccc(C)c(N2CCN(C(=O)CCS(=O)(=O)c3ccc4c(c3)NC(=O)CO4)CC2)c1 | -10 | 17* | -3 | 6 | 22 | 3
Cc1ccc(C)c(OCc2cc(C(=O)NC3CCN(Cc4ccccc4)CC3)no2)c1 | -15 | 15 | 4 | 3 | 32* | -7
CN(C)CCC1c2ccc(Cl)cc2CCc2cccnc21 (stereo not drawn) (tested in a mixture with another compound) | -28 | 8 | -4 | -11 | 49* | 4
O=C1C2CSCN2C(=O)CN1CCCN1CCN(C(c2ccccc2)c2ccccc2)CC1 (stereo not drawn) | -26 | -1 | 9 | -9 | 62* | 0
Cc1ccc(OCCN2C(=O)C(=O)c3cc(C)ccc32)cc1 | 1 | 2 | -4 | 0 | -2 | 11
O=C(NCCCN1CCOCC1)c1ccc2c(c1)N(Cc1c(F)cccc1Cl)C(=O)CS2 | -33 | 2 | -1 | -11 | 100* | -13
CC(C)(C)n1nnnc1C(c1ccccc1)N1CCN(c2c(Cl)cncc2Cl)CC1 (stereo not drawn) | . | 2 | -1 | . | . | 3
CCOc1cccc(-c2c(C(=O)N/N=C/c3ccncc3)nnn2-c2nonc2N)c1 | 6 | 1 | 3 | 3 | -12 | 4
Cc1cccc(NC(=O)CSc2nc3ccccc3c(=O)n2C)c1C | -20 | 12 | 15 | 2 | 33* | -9
